Active and inactive are the calls of the source. The calls were made as follows: active = hit-call score of the fitted dose curve at least 0.9, where 1 is the maximum; inactive = score below 0.9.
Key:
[1] = APR_HepG2_NuclearSize_72hr: Apredica 72-hour HepG2 Assay for Nuclear Size (AID 2282925); conditions: high-content imaging, actives raise or lower the signal
How it was run: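 Compounds (0.39–200 uM, final DMSO 0.5%) were applied to HepG2 for 72 hr. Cells were then formaldehyde-fixed, permeabilized and labelled with Hoechst 33342. Nuclear diameter was quantified from six images per well.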

[2] = ATG_CRE_CIS: Attagene CIS-FACTORIAL HepG2 Assay for human cAMP Responsive Element (CRE) binding protein 3 (AID 2282926); conditions: HepG2 CRE cis-reporter, Attagene multiplexed mRNA; actives raise or lower the signal
How it was run: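 Cells carrying cis-regulated reporter constructs respond through their own endogenous factors. After 24 h treatment, RNA is reverse-transcribed, amplified, labelled and sized by capillary electrophoresis; up- and down-regulation are both scored against vehicle.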

[3] = molecular target: CCAAT/enhancer-binding protein beta (Homo sapiens) (UniProt P17676); assay: ATG_C_EBP_CIS: Attagene CIS-FACTORIAL HepG2 Assay for human CCAAT/Enhancer Binding Protein (C/EBP) beta (AID 2282927); conditions: HepG2 Attagene cis-factorial transcription factor reporter; actives raise or lower the signal
Sequence of CCAAT/enhancer-binding protein beta (Homo sapiens) (P17676 whole entry, looked up): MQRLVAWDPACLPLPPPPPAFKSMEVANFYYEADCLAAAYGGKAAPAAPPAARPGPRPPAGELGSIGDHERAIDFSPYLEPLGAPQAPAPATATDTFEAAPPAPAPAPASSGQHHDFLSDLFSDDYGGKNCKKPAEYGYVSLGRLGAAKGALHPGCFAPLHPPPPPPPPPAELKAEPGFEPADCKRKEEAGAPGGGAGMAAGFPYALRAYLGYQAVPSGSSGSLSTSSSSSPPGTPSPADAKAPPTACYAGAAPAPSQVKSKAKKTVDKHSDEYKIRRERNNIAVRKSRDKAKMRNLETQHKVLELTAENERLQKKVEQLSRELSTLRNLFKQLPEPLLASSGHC
How it was run: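 RT-PCR/capillary electrophoresis fluorescence of reporter mRNA, 24 h post-dose, in HepG2 cells carrying transfected cis-promoter reporter units. Bidirectional curve fitting against DMSO baseline captures gain or loss of signal.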

[4] = ATG_CMV_CIS: Attagene CIS-FACTORIAL HepG2 Assay for human CMV (Internal Marker) (AID 2282928); conditions: HepG2 CMV promoter reporter, transcription factor profiling; actives raise or lower the signal;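 also: endpoint acts as a background internal control marker rather than a target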
How it was run: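 Reporter transcripts from transfected HepG2 cells are isolated after 24 h of chemical dosing, reverse-transcribed and amplified. Fragments labeled with 6-FAM are cut with HpaI and quantified by capillary electrophoresis; DMSO defines baseline.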

[5] = ATG_DR4_LXR_CIS: Attagene CIS-FACTORIAL HepG2 Assay for human Liver X Receptor (LXR), DR4 submotif (AID 2282929); conditions: HepG2 Attagene DR4 cis-reporter, mRNA transcription; actives raise or lower the signal
How it was run: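 After transient transfection with multiplexed cis-promoter reporter units, HepG2 cells received test chemicals for 24 h. Reporter mRNA induction, detected by fluorescence after RT-PCR and capillary electrophoresis, was scored relative to DMSO.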

[6] = molecular target: Aryl hydrocarbon receptor (Homo sapiens) (UniProt P35869); assay: ATG_Ahr_CIS: Attagene CIS-FACTORIAL HepG2 Assay for human Aryl Hydrocarbon Receptor (Ahr) (AID 2282930); conditions: HepG2 AhR cis-factorial reporter transcription; actives raise or lower the signal
Sequence of Aryl hydrocarbon receptor (Homo sapiens) (P35869 whole entry, looked up): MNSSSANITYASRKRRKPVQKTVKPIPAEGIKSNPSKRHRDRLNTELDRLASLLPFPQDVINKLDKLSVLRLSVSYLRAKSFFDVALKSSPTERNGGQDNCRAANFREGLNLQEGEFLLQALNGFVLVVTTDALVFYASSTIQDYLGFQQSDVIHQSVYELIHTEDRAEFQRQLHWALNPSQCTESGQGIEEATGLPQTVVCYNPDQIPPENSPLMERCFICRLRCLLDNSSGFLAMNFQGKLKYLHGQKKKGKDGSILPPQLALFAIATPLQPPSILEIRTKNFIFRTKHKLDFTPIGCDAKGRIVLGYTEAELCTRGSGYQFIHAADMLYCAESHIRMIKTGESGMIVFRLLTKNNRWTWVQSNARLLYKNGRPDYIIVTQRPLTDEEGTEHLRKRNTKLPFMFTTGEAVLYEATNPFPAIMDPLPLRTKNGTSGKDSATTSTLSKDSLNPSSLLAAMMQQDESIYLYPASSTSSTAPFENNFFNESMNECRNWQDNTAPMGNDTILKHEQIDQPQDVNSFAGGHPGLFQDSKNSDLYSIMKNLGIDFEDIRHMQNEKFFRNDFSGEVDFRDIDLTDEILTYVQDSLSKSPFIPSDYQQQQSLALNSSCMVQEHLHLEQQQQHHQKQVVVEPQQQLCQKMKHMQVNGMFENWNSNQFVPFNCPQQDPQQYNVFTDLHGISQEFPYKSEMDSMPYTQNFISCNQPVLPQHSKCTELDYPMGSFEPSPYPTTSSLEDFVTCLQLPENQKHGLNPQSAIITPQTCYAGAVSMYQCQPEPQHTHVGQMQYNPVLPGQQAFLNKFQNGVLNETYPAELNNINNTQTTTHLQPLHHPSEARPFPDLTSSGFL
How it was run: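 HepG2 cells transiently transfected with cis-element-driven multiplexed reporter transcription units; endogenous transcription factor activity measured as reporter mRNA 24 h after dosing. RT-PCR, 6-FAM labelling, HpaI digestion, capillary electrophoresis; bidirectional fitting versus DMSO baseline.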

[7] = ATG_AP_2_CIS: Attagene CIS-FACTORIAL HepG2 Assay for human Activator Protein 2 (AP-2) (AID 2282932); conditions: HepG2 AP-2 cis-reporter, Attagene transcription factor profiling; actives raise or lower the signal
How it was run: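 Assay in transfected HepG2 with promoter-regulated reporters, 24 h incubation after dosing. Signal is reporter mRNA fluorescence (RT-PCR, capillary electrophoresis), analysed for both increases and decreases relative to DMSO controls.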

[8] = ATG_BRE_CIS: Attagene CIS-FACTORIAL HepG2 Assay for human Bone Morphogenetic Protein (BMP) Response Element (BRE) (AID 2282933); conditions: HepG2 BMP response element reporter, Attagene transcription factor profiling; actives raise or lower the signal
How it was run: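 Endogenous transcription factor activity at a BMP response element was monitored in transfected HepG2 cells 24 h after dosing. Fluorescent RT-PCR products were resolved by capillary electrophoresis, and activity was fitted in both directions versus DMSO.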

[9] = molecular target: Retinoic acid receptor alpha (Homo sapiens) (UniProt P10276); assay: ATG_DR5_RAR_CIS: Attagene CIS-FACTORIAL HepG2 Assay for human Retinoic Acid Receptor Alpha (RARE), DR5 submotif (AID 2282934); conditions: HepG2 Attagene cis-factorial RARE DR5 reporter, mRNA; actives raise or lower the signal;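 as to AC50: reporter responds to endogenous RAR alpha beta and gamma in HepG2 not RARA alone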
Sequence of Retinoic acid receptor alpha (Homo sapiens) (P10276 whole entry, looked up): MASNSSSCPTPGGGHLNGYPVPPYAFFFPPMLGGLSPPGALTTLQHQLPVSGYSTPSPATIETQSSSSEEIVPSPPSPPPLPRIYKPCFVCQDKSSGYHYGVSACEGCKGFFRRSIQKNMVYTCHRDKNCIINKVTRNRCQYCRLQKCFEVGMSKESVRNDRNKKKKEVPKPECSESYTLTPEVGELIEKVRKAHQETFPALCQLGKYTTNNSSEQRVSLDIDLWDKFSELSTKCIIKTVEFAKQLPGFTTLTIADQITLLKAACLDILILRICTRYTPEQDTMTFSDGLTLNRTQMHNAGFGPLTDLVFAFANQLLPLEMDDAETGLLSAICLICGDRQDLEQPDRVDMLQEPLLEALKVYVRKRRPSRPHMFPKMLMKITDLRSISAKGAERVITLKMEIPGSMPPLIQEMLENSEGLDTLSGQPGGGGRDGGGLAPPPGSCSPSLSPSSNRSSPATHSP
How it was run: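 HepG2 cells transiently transfected with multiplexed reporter units under cis (DR5 RARE) promoters, so endogenous transcription factor activity is measured. After 24 h compound exposure, reporter mRNA is quantified by RT-PCR with fluorescent labelling and capillary electrophoresis; bidirectional fitting versus DMSO.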

[10] = molecular target: Transcription factor E2F1 (Homo sapiens) (UniProt Q01094); assay: ATG_E2F_CIS: Attagene CIS-FACTORIAL HepG2 Assay for human E2F Transcription Factor 1 (AID 2282935); conditions: HepG2 Attagene cis-reporter, E2F reporter RNA transcripts; actives raise or lower the signal
Sequence of Transcription factor E2F1 (Homo sapiens) (Q01094 whole entry, looked up): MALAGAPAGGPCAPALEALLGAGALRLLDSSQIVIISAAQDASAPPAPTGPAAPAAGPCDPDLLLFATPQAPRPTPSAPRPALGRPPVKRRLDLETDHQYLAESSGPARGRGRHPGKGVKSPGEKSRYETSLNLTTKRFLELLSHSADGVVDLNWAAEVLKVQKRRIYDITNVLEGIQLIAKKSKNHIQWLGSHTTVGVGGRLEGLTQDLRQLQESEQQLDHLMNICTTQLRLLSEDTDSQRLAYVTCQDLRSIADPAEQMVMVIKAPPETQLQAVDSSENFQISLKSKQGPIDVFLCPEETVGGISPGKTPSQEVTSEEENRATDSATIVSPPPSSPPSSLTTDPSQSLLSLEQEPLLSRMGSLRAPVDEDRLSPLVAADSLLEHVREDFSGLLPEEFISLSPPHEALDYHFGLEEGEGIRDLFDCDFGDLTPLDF
How it was run: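 In this cis-factorial format, endogenous factor activity drives transfected reporters in HepG2; transcripts collected at 24 h are quantified by fluorescence after RT-PCR and capillary separation.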

[11] = ATG_E_Box_CIS: Attagene CIS-FACTORIAL HepG2 Assay for human Enhancer Box (E-box) (AID 2282936); conditions: HepG2 E-box cis-reporter transcription, actives raise or lower the signal
How it was run: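 Measured 24 h post-dosing in HepG2 cells transfected with multiple cis-regulated reporter units, signal being reporter mRNA induction detected by fluorescent RT-PCR with capillary electrophoresis; gain or loss fitted against DMSO.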

[12] = ATG_M_61_CIS: Attagene CIS-FACTORIAL HepG2 Assay for M61 Transcription Factor (Internal Marker) (AID 2282937); conditions: HepG2 Attagene CIS-FACTORIAL M61 internal marker reporter; actives raise or lower the signal
How it was run: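 Using transiently transfected HepG2 liver cells, reporter transcript levels were assessed 24 h post-dosing by RT-PCR and capillary electrophoresis. Changes in either direction were fitted relative to DMSO controls.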

[13] = ATG_EGR_CIS: Attagene CIS-FACTORIAL HepG2 Assay for human Early Growth Response 1 (EGR1) (AID 2282938); conditions: HepG2 Attagene CIS-FACTORIAL EGR reporter mRNA; actives raise or lower the signal
How it was run: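 Fluorescent capillary-electrophoresis signal of reporter cDNA fragments serves as read-out. HepG2 cells bear transiently transfected cis-promoter reporter units and are exposed 24 h; gain- or loss-of-signal is fitted against DMSO.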

[14] = ATG_M_19_CIS: Attagene CIS-FACTORIAL HepG2 Assay for M19 Transcription Factor (Internal Marker) (AID 2282939); conditions: HepG2 Attagene CIS-FACTORIAL M19 internal marker reporter; actives raise or lower the signal
How it was run: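 Background-control endpoint from a multiplexed HepG2 reporter panel. Cells carrying cis-regulated reporter constructs are treated 24 h, then reporter transcripts are amplified, fluorescently labelled and sized by capillary electrophoresis. DMSO defines baseline.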

[15] = ATG_ERE_CIS: Attagene CIS-FACTORIAL HepG2 Assay for Estrogen Response Element (ERE) (AID 2282940); conditions: HepG2 ERE cis-reporter, Attagene RNA transcript; actives raise or lower the signal
How it was run: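 Cells used were human hepatoma HepG2, transfected with multiple reporter transcription units under cis-regulatory promoters. Reporter mRNA, read 24 h post-dosing via fluorescent RT-PCR products on capillary electrophoresis, was fitted bidirectionally relative to DMSO.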

[16] = ATG_Ets_CIS: Attagene CIS-FACTORIAL HepG2 Assay for human Erythroblast Transformation Specific (ETS) (AID 2282941); conditions: HepG2 ETS cis-reporter transcription, actives raise or lower the signal
How it was run: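 Bidirectional fit versus DMSO of reporter mRNA signal, detected by RT-PCR and capillary electrophoresis in HepG2 cells transiently transfected with cis-element reporters and dosed 24 h.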

[17] = molecular target: Hepatocyte nuclear factor 3-beta (Homo sapiens) (UniProt Q9Y261); assay: ATG_FoxA2_CIS: Attagene CIS-FACTORIAL HepG2 Assay for human Forkhead box A2 (FOXA2) (AID 2282942); conditions: HepG2 cis-reporter transcription factor activity, 24 h; actives raise or lower the signal
Sequence of Hepatocyte nuclear factor 3-beta (Homo sapiens) (Q9Y261 whole entry, looked up, the tested form may be a part): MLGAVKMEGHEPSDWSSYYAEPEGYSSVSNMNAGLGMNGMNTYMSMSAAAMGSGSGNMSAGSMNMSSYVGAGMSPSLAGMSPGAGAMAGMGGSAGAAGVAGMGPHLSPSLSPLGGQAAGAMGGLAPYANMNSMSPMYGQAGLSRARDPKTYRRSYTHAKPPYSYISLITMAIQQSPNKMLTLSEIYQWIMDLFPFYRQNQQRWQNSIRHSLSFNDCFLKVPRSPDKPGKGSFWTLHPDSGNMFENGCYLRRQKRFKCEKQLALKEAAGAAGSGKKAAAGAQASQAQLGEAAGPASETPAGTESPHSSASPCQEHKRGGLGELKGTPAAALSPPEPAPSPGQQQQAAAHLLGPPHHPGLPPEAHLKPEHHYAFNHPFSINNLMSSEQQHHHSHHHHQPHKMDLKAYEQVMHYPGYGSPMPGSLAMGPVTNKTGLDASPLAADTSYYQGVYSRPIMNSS
How it was run: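 Fluorescence signal of reporter cDNA fragments, separated by capillary electrophoresis, reflects endogenous transcription factor activity in transfected HepG2 after 24 h. Both increases and decreases fitted against DMSO.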

[18] = ATG_FoxO_CIS: Attagene CIS-FACTORIAL HepG2 Assay for human Forkhead box O (FoxO) (AID 2282943); conditions: HepG2 Attagene cis-reporter, FoxO element, mRNA; actives raise or lower the signal
How it was run: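 HepG2 cells transiently transfected with cis-promoter-driven multiple reporter transcription units; 24 h after chemical dosing, reporter mRNA quantified by RT-PCR, fluorescent primer extension, HpaI digestion and capillary electrophoresis. Bidirectional fitting versus DMSO baseline.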

[19] = ATG_GATA_CIS: Attagene CIS-FACTORIAL HepG2 Assay for human GATA Binding Protein (AID 2282944); conditions: HepG2 GATA cis-element reporter, Attagene multiplex mRNA; actives raise or lower the signal
How it was run: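 Endogenous transcription factor activity was captured through cis-promoter-driven reporters in transfected HepG2 cells. After 24 h exposure, reporter transcripts were quantified by RT-PCR with fluorescent capillary electrophoresis, and responses fitted both directions against DMSO.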

[20] = ATG_AP_1_CIS: Attagene CIS-FACTORIAL HepG2 Assay for human Activator Protein 1 (AP-1) (AID 2282931); conditions: HepG2 Attagene cis-factorial AP-1 reporter mRNA; actives raise or lower the signal
How it was run: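 After 24 h incubation with test chemical, RNA from transfected HepG2 cells was reverse-transcribed, amplified, fluorescently labelled and digested before capillary electrophoresis. Reporters were driven by cis-regulatory promoters; activity fitted bidirectionally versus DMSO.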

Measured: AC50

CCOC(=O)C(C)OC(=O)c1cc(Oc2ccc(C(F)(F)F)cc2Cl)ccc1[N+](=O)[O-] (configuration not stated)
active: [6] 14.7 µM | [8] 17.8 µM | [15] 34.1 µM
not listed: [20]
inactive: all other assays above

Clc1cccc(C(Cl)(Cl)Cl)n1
not listed: [9]
inactive: all other assays above

CC1(C)CCC(=Cc2ccc(Cl)cc2)C1(O)Cn1cncn1 (configuration not stated)
active: [9] 18.8 µM
not listed: [20]
inactive: all other assays above

N#Cc1c(Cl)cccc1Cl
not listed: [9]
inactive: all other assays above

Cn1c(-c2ccccc2)cc(-c2ccccc2)[n+]1C
not listed: [9]
inactive: all other assays above

Cc1c(COC(=O)[C@@H]2[C@H](/C=C(\Cl)C(F)(F)F)C2(C)C)cccc1-c1ccccc1
active: [4] 11.3 µM | [15] 20.9 µM
not listed: [9] | [20]
inactive: all other assays above

O=C1C2CC=CCC2C(=O)N1SC(Cl)(Cl)Cl (configuration not stated)
not listed: [9]
inactive: all other assays above

From PubChem BioAssay (EPA / NIEHS)
